Data as given in PubChem BioAssay AID651548 (Broad Institute, 2012).
The whole screen tested about 57,000 compounds, of which about 200 (0.35%) were called active. The sample holds actives, similar compounds and a random draw of the others, so the mix is not that of the screen.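 How the source made its calls: active means mean inhibition of replicates at least 50% and every single replicate also reaching 50%; inconclusive means mean inhibition at least 50% but some replicate falls below 50%; inactive means mean inhibition under 50%.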

Target: Histone-lysine N-methyltransferase EZH2 (Homo sapiens) (UniProt Q15910)
Sequence (Q15910 whole entry, looked up): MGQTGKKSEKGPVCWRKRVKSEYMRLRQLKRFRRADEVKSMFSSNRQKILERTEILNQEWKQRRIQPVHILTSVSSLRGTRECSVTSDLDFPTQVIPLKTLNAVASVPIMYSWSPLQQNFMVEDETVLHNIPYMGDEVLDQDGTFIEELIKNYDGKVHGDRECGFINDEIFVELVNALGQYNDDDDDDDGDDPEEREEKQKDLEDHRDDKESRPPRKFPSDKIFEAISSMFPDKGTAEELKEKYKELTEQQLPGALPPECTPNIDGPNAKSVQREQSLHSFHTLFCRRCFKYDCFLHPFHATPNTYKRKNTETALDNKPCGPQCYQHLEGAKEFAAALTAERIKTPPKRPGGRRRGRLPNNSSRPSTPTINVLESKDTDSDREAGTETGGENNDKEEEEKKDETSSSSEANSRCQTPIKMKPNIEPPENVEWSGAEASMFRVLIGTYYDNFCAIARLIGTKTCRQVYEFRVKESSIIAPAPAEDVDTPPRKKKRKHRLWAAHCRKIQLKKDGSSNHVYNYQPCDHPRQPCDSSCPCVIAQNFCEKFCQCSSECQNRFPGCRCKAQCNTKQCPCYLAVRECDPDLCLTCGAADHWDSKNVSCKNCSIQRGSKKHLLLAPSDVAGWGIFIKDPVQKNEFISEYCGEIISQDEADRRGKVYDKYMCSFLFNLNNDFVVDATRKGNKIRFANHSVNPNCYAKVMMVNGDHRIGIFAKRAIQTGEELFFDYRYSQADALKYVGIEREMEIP
Test: inhibition of PRC2 H3K27 methylation – biochemical, DELFIA time-resolved fluorescence, single point, primary screen (AID 651548);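 further: dimethyl H3K27 on biotinylated H3 21-44 peptide detected by antibody; plate controls were median neutral control wells for no effect and median positive control wells for full effect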
Details: DELFIA TRF, 1 h, at 12.5 µM, stronger effect = higher value

inhibition, inactive:
CN(C)CC(=O)N[C@@H]1CC[C@H](CCn2cc(C3CCCC3)nn2)O[C@H]1CO -5.37%
O=C(C[C@@H]1C[C@@H]2c3cc(NC(=O)NC4CCCC4)ccc3O[C@@H]2[C@H](CO)O1)NCC(F)(F)F 3.2%
COc1cccc(S(=O)(=O)Nc2ccc3c(c2)[C@@H]2C[C@@H](CC(=O)NCc4ccc(Cl)cc4)O[C@H](CO)[C@@H]2O3)c1 -2.95%
O=C(C[C@H]1C[C@H]2c3cc(NC(=O)C4CCC4)ccc3O[C@H]2[C@@H](CO)O1)NCc1ccc(Cl)cc1 -2.37%
CCC(=O)N1C[C@@H](C)[C@@H](OC)CN(C)C(=O)c2ccc(NC(=O)c3ccccc3)cc2OC[C@H]1C 2.93%
O=C(Nc1ccccc1)N[C@H]1CC[C@H](CCNC(=O)c2ccccc2F)O[C@H]1CO -1.66%
O=C(NCC[C@H]1CC[C@@H](NC(=O)c2ccncc2)[C@@H](CO)O1)Nc1ccc(Cl)cc1 1.17%
CN(C)C(=O)C[C@H]1C[C@H]2c3cc(NC(=O)Nc4ccc(C(F)(F)F)cc4)ccc3O[C@H]2[C@@H](CO)O1 -22.5%
COC(=O)[C@H](Cc1ccc(N=[N+]=[N-])cc1)N1CC2=C[C@@H](C3CC3)n3c(=O)n(C)c(=O)n3[C@H]2[C@@H]1[C@@H](O)Cc1ccccc1 1.09%
C/C=C1/[C@H](O[C@@H]2O[C@H](CO)[C@@H](O)[C@H](O)[C@H]2O)OC=C2C(=O)O[C@@H]3C[C@@H](C(C)CO)[C@H](COC(=O)C[C@H]21)[C@H]3C (some centres not stated) -12.8%
CN(C)CC(=O)N[C@H]1CC[C@@H](CCNC(=O)C2CCCC2)O[C@@H]1CO 4.19%
CO[C@@H]1CN(C)C(=O)c2cc(NC(=O)c3cnccn3)ccc2OC[C@@H](C)N(C(=O)C2CC2)C[C@@H]1C 3.91%
COCC(=O)Nc1ccc2c(c1)C(=O)N(C)C[C@H](OC)[C@@H](C)CN(CC1CC1)[C@@H](C)CO2 9.52%
O=C(C[C@@H]1CC[C@@H](NC(=O)C2CC2)[C@H](CO)O1)NCc1ccncc1 9.6%
O=C(CN1CCOCC1)N[C@H]1CC[C@@H](CCNS(=O)(=O)c2ccccc2F)O[C@H]1CO 0.878%
CCC(=O)N(C)C[C@H]1Oc2cc(C#CC3CCCC3)ccc2S(=O)(=O)N([C@H](C)CO)C[C@@H]1C 10%
CC(C)NC(=O)N[C@@H]1CC[C@H](CC(=O)NC2Cc3ccccc3C2)O[C@H]1CO -19.2%
CO[C@@H]1CN(C)C(=O)c2cc(NC(=O)c3ccc(F)cc3)ccc2OC[C@H](C)NC[C@@H]1C 8.13%
COc1cccc(NC(=O)N[C@@H]2C=C[C@H](CC(=O)NCc3ccccn3)O[C@H]2CO)c1 -2.05%
